Compound activity: PubChem BioAssay, several laboratories
Hits are enriched below; roughly 4.8% of the tested compounds scored in any of these assays.
SKKanGAS inh – S. pyogenes SKKanGAS growth inhibitors in kanamycin, primary screen, streptokinase expression inhibitor project, SKKanGAS strain, BacTiter-Glo luminescence; 6 h; inhibition, % at 7.5 µM; hit rate 1.3% among 300,000;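 active means mean replicate score, as percent of positive control median, at least 50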;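 further: strain carries kanamycin resistance gene driven by streptokinase promoter and grows in 40 µg/ml kanamycin; loss of luminescence reflects streptokinase promoter inhibition or plain growth inhibition; 0% = median of DMSO wells and 100% = positive control at its reference dose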
tim23-1 inh – growth inhibitors of tim23-1 mutant yeast, primary screen, luminescence, uHTS. hit rate 1.3% among 330,000. S. cerevisiae tim23-1 growth, BacTiter-Glo luminescence, 24 h. AID 463212, 2010. inhibition, % at 20 µM;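 active means growth inhibition of the mutant yeast at or above 50%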;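 further: temperature-sensitive mutant grown at 25 °C; plate controls were DMSO-treated mutant yeast for no effect and medium wells lacking yeast for full effect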
NALP1 yeast inh – NALP1 inflammasome inhibitors in reconstituted yeast, colorimetric, S. cerevisiae, triplicate retest. AID 2071, 2009. S. cerevisiae NALP1/ASC/caspase-1 growth, X-gal OD620, 72 h. inhibition, % at 10 µM. hit rate 0.61% among 280,000; in the data active means inhibition mostly above about 24%, no sharp cut-off; inactive means mostly below about 32%
PfHsp90 yeast 2 – growth inhibition of PfHsp90-expressing yeast, primary screen, antimalarial PfHsp90 inhibitor project, S. cerevisiae, BacTiter-Glo luminescence, single point, set 2. BacTiter-Glo ATP, 48 h; yeast lacking PDR1 and PDR3 efflux regulators. inhibition, % at 9.4 µM. hit rate 0.32% among 310,000. AID 504621, 2011;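 active means every replicate shows inhibition above about 80%, whatever the replicate mean, limit read from the data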;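 further: 0% = DMSO neutral controls and 100% = 20 µM radicicol positive controls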
TIM10 inh – growth inhibitors of isogenic TIM10 control yeast, primary screen, counter-screen for tim10-1 yeast inhibitor project, luminescence, uHTS. S. cerevisiae TIM10 strain growth, BacTiter-Glo luminescence, 24 h. inhibition, % at 10 µM. hit rate 1.4% among 330,000. AID 463195, 2010;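 active means inhibition of 40% or more at the single tested concentration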;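 further: wild-type TIM10 isogenic control strain grown at permissive 25 °C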
tim10-1 inh – growth inhibitors of tim10-1 mutant yeast, primary screen, luminescence, uHTS | S. cerevisiae tim10-1 ts strain growth, BacTiter-Glo, 24 h | inhibition, % at 20 µM | hit rate 2.2% among 330,000;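 active means inhibition of at least 40%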;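 further: mutant grown at 25 °C; 0% = DMSO wells with yeast and 100% = wells holding no yeast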
tim10-1 conf – growth inhibitors of tim10-1 mutant yeast, confirmation, single concentration, luminescence, S. cerevisiae; shares compounds with tim10-1 inh; S. cerevisiae tim10-1 ts strain growth, BacTiter-Glo, 24 h; inhibition, % at 20 µM; hit rate 56% among 7,400; AID 463213, 2010;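 active means inhibition of yeast growth at or above a set limit in either of two repeat tests at 20 µM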;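 further: tim10-1 mutant grown at permissive 25 °C to find synthetic lethal compounds; 0% = DMSO yeast wells and 100% = medium wells without yeast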
Starred values were filed as active, the others as inactive; / = no result given.

SMILES	SKKanGAS inh	tim23-1 inh	NALP1 yeast inh	PfHsp90 yeast 2	TIM10 inh	tim10-1 inh	tim10-1 conf
O=C(OCC(=O)N(Cc1ccccc1)Cc1ccccc1)c1ccccc1NCCO	6	20	/	12	-5	13	/
CCOC(=O)NC1(NC2CCCCC2)Oc2ccccc2O1	-7	46	-8	-3	37	40*	28
C=C(C)COc1ccc(-c2[nH]ncc2-c2ccc(OC)c(OC)c2)c(O)c1	2	36	32	-3	33	46*	34*
COc1ccc(OCCC(=O)OCC(=O)NC2CCCCCCC2)cc1	-15	38	6	-11	24	43*	40*
CC[n+]1c(/C=C(\C)SC)sc2ccccc21	-1	6	-4	-9	6	2	/
COc1ccc(-c2csc3ncnc(N4CCN(c5cccc(C)c5C)CC4)c23)cc1	18	3	1	-19	-3	6	/
COc1cc(C(F)(F)F)c(C(=O)N(C)Cc2ccc(Cl)c(Cl)c2)cn1	16	27	-5	-6	23	24	/
COc1cccc2cc(S(=O)(=O)c3ccccc3)c(=Nc3ccc4c(c3)OCCO4)oc12	6	13	15	-7	13	15	/
COCCN(Cc1ccccc1)C(=S)Nc1ccc(OC(F)F)cc1	-1	30	/	12	23	43*	26
CCC(C)NS(=O)(=O)c1ccc(NC(=O)c2ccc([N+](=O)[O-])cc2Cl)cc1 (stereo not given)	-4	31	24	13	25	46*	31*
COc1ccc(CCNC(=O)C2CCN(S(=O)(=O)N3CCCCCC3)CC2)cc1OC	-2	43	15	/	-10	5	/
CCOC(=O)c1ccc(N2C(=O)CC(Nc3ccc(O)cc3)C2=O)cc1 (stereo not given)	1	-7	/	7	10	-3	/
Cc1ccc(Nc2nc(-c3sc(NC(=O)c4cccc(Cl)c4)nc3C)cs2)cc1	21	14	15	/	2	4	/
CC(=O)OCC1CCCC2=C(C)C(=O)CCC21COC(C)=O (stereo not given)	-8	8	30	23	-11	-6	/
C#CCN(C)CC/C=C1\c2ccccc2CSc2ccccc21	37	20	10	5	17	44*	17
O=C(COC(=O)C1CCCO1)Nc1cccc(C(F)(F)F)c1 (stereo not given)	-2	2	6	-15	-20	11	/
CCNC(=O)COC(=O)Cc1ccc(Cl)cc1Cl	1	8	-3	5	-16	1	/
FC(F)(F)c1nc(N2CCCC2)ncc1-c1nnnn1-c1ccc(Cl)cc1	7	23	9	32	18	40*	11
CC(C)(C)c1ccc(NC(=O)CNC2CCCc3ccccc32)cc1 (stereo not given)	-11	7	30	21	22	42*	16
Cc1ccc(S(=O)(=O)N(Cc2ccccc2)c2ccccc2C(=O)NCc2cccnc2)cc1	4	24	4	-1	14	41*	8
COc1ccc(C(=O)Nc2cc3c(cc2N2CCCCC2)n(C)c(=O)n3C)cc1OC	3	48	18	-20	12	48*	8
Cc1cccc(N2CCN(C(=O)COc3cccc4c3OC(C)(C)C4)CC2)c1C	7	45	27	-4	19	30	/
CC(OC(=O)/C=C/c1ccc2ccccc2n1)C(=O)NCc1ccccc1 (stereo not given)	-8	32	/	0	36	41*	22
CN(C(=O)c1ccc(NC(=O)Cc2cccc(NC(=O)C3CCCN(C(=O)CCc4ccccc4)C3)c2)cc1)C1CCCC1 (stereo not given)	/	18	/	13	-2	1	/
CCOC(=O)C1CCN(S(=O)(=O)c2ccc(CC)cc2)CC1	6	31	22	12	10	11	/
C=CCN1C(=O)C(O)(CC(=O)c2ccc(-n3cccc3)cc2)c2ccccc21 (stereo not given)	3	39	29	-8	29	43*	36*
CCOC(=O)Nc1nc(-c2ccccc2)c(C(=O)c2ccccc2)s1	18	40	-1	13	38	40*	29
OCC#CCSc1nnc(-c2ccc(Br)cc2)o1	-3	14	/	5	35	16	/
